In the library only some 2.4% were active in any assay of this set; here they are far more common.
STAT3 SMM = STAT3 binders, primary screen, biochemical, small molecule microarray, single point, set 2; Signal transducer and activator of transcription 3 (Homo sapiens), P40763; calls only; His-STAT3 binding, anti-His fluorescence; AID 624138, 2012; actives 0.2% (n = 17,000);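 active = compounds whose four printed spots each show fluorescence over background unusually high for their array block, chance value under 7%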
NFkB SMM = binders of NF-kB p50 subunit, primary screen, biochemical, small molecule microarray, anti-His fluorescence; anti-His fluorescence binding; calls only; AID 624139, 2012; Nuclear factor NF-kappa-B p105 subunit (Homo sapiens), P19838; actives 1.3% (n = 17,000);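 active = spot fluorescence over background significantly raised, with a chance value under 7% in all four replicate spots of the compound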;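 note: probe protein is his-tagged human p50 processed subunit at 1 µg/ml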
Target sequence (P19838 1-433 limits assumed): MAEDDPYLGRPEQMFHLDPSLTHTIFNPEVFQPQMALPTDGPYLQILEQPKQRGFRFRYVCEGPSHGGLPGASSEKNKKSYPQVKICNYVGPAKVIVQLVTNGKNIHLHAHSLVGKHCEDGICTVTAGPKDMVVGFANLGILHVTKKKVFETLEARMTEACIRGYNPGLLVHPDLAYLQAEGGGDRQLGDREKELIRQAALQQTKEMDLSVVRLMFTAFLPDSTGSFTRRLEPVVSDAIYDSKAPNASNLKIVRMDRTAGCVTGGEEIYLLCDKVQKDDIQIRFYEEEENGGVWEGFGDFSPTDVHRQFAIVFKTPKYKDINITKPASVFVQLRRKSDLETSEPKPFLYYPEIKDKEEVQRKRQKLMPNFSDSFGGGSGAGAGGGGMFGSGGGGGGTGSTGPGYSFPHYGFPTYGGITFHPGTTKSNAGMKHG
Myc binder = binders of human c-Myc, primary screen, biochemical, small molecule microarray, anti-His fluorescence. Myc proto-oncogene protein (Homo sapiens), P01106. His-c-Myc binding. calls only. actives 1.5% (n = 17,000). AID 624141, 2012;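 active = spot fluorescence over background with P-value below 7% in all four replicate spots, showing protein binding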
p53 mut binder = binders of human mutant p53, primary screen, biochemical, small molecule microarray, anti-GST fluorescence; calls only; actives 0.4% (n = 17,000); AID 624136, 2012; mutant tumor protein p53 (GST-tagged), Homo sapiens; small molecule microarray binding;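 active = compounds whose four printed spots each glow above background more than chance allows, each with a p-value under 7%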
Calls only; n = inactive; + = active, no number.

SMILES	STAT3 SMM	NFkB SMM	Myc binder	p53 mut binder
CCOc1ccc(C)cc1S(=O)(=O)n1nnc2ccccc21	n	+	+	n
C=CCOC(=O)[C@H]1[C@@H]2C(=O)O[C@@H](c3ccccc3)[C@@H](c3ccccc3)N2[C@@H](c2ccc(OCCOC(=O)[C@@H]3C[C@@H]4C(=O)N[C@@H](Cc5ccccc5)C(=O)N4[C@@H]3c3cccc(OCCO)c3)cc2)[C@]12C(=O)Nc1ccc(I)cc12	n	+	n	n
C[C@@H]1CN([C@@H](C)CO)C(=O)c2cccc(NC(=O)Nc3ccccc3)c2O[C@@H]1CN(C)C(=O)NC1CCCCC1	n	n	n	n
COc1ccc([Si](C)(C)[C@H]2[C@H](CCO)O[C@@]3(C(=O)N(Cc4ccccc4)c4ccc(NC(=O)[C@H](C)O)cc43)[C@@H]2C)cc1	n	+	n	+
CC1=CC(=O)C2C(C)(C)CC(O)CC2(C)C1(O)CO (centres undefined)	n	n	n	n
Cc1ccc(-c2nnc(SCC(=O)c3cccc([N+](=O)[O-])c3)n2C)cc1	n	n	n	+
COc1ccc(Cl)cc1NC(=O)Nc1cc(C)nc2ccccc12	n	n	n	n
Cc1ccc(-n2ncc(C(=O)NCc3ccccn3)c2NC(=O)c2ccco2)cc1C	n	n	n	n
Cc1noc(C)c1NC(=O)Nc1ccc2c(c1)C(=O)N([C@@H](C)CO)C[C@@H](C)[C@@H](CN(C)C(=O)C1CCCCC1)OCCCC[C@@H](C)O2	+	n	n	n
COC(=O)c1cccc2nc3c(C(C)O)cccc3nc12 (centres undefined)	n	n	+	n
COC(=O)C1=COC(O[C@@H]2O[C@H](CO)[C@@H](O)[C@H](O)[C@H]2O)[C@@H]2[C@@](C)(O)[C@@H](OC(=O)/C=C/c3ccc(OC)cc3)C[C@]12O (some centres undefined)	n	n	n	n
O=C1O[C@H](c2ccccc2)[C@H](c2ccccc2)N2[C@H]1[C@@H](C(=O)N1CCCCCCC1)[C@]1(C(=O)Nc3ccccc31)[C@H]2c1ccc(OCCO)cc1	n	+	+	+
CCCc1cc(=O)[nH]c(SCC(=O)Nc2ccc3c(c2)OCCO3)n1	n	n	n	n
C[C@@H]1CN([C@H](C)CO)C(=O)Cc2cc(N(C)C)ccc2O[C@H]1CN(C)S(=O)(=O)c1cccs1	n	n	n	n
NC(=O)NCC#Cc1ccc2c(c1)[C@]1(C(=O)N2)[C@H](C(=O)N2CCCCCCC2)[C@H]2C(=O)O[C@H](c3ccccc3)[C@H](c3ccccc3)N2[C@@H]1c1ccc(O)cc1	n	n	+	+
C[C@@H]1CN([C@@H](C)CO)C(=O)c2cccc(NC(=O)Nc3ccc(C(F)(F)F)cc3)c2O[C@H]1CN(C)C(=O)NC1CCCCC1	+	n	n	n
O=c1c(O)c(-c2ccc(O)cc2)oc2cc(OC3O[C@H](CO)[C@@H](O)[C@H](O)[C@H]3O)cc(O)c12 (some centres undefined)	n	n	n	n
O=C(O)c1cc(O)c2c(c1)C(=O)c1cccc(O)c1C2=O	n	n	n	n
CC(C)NC(=O)N(C)C[C@H]1OCCCC[C@H](C)Oc2ccc(NC(=O)c3ccncc3)cc2C(=O)N([C@@H](C)CO)C[C@@H]1C	n	+	+	n
C[C@H](CO)N1C[C@H](C)[C@@H](CN(C)Cc2ccc(Cl)c(Cl)c2)Oc2c(NC(=O)C3CCOCC3)cccc2C1=O	n	n	n	n
CCOC(=O)CSc1n[nH]c(-c2ccc(Cl)cc2)n1	n	n	n	n
C[C@H]1CCCCO[C@H](CN(C)C(=O)CCC(F)(F)F)[C@@H](C)CN([C@@H](C)CO)C(=O)c2cc(NC(=O)CCC(F)(F)F)ccc2O1	n	n	n	n
C[C@@H]1CN([C@H](C)CO)C(=O)c2cccc(NC(=O)NC3CCCCC3)c2O[C@H]1CN(C)C(=O)Nc1ccc(C(F)(F)F)cc1	n	+	+	n
Cc1nnc(SCC(=O)Nc2cccc(Cl)c2Cl)s1	n	n	n	n
CC1OC(OCC2(C)C=C3C4CCC5C6(C)CCC(O)C(C)(COC7OC(CO)C(O)C(O)C7O)C6CCC5(C)C4(C)CCC3(C(=O)O)CC2)C(O)C(O)C1O (centres undefined)	n	n	n	n
C[C@H](CCC(=O)O)[C@H]1CCC2[C@@H]3CC[C@@H]4C[C@H](O)CC[C@]4(C)C3C=C[C@@]21C (some centres undefined)	n	+	n	n
